Read-out in experiment [1]: Interleukin-1 alpha (IL1a), IL1A (gene 3552)
Briefly: BSK_KF3CT_IL1a: BioMAP Diversity Plus: KF3CT Assay for Interleukin-1 alpha (IL1a) Biomarker Activity (AID 2283070). The following applies: primary human keratinocytes with fibroblasts; actives raise or lower the signal. Summed up: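 Readout is IL-1a level by ELISA, compared bidirectionally with DMSO as baseline. Cells: human keratinocytes co-cultured with foreskin fibroblasts, harvested 24 h post-dose.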

Read-out in experiment [2]: TIMP metallopeptidase inhibitor 2 (TIMP2), TIMP2 (gene 7077)
Briefly: BSK_KF3CT_TIMP2: BioMAP Diversity Plus: KF3CT Assay for TIMP metallopeptidase inhibitor 2 (TIMP2) Biomarker Activity (AID 2283071). As to conditions: primary human keratinocytes with fibroblasts; actives raise or lower the signal. The gist of the method: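 Measurements come from ELISA detection of TIMP-2 at 24 hours in a dosed human keratinocyte and foreskin fibroblast co-culture. DMSO serves as negative control and baseline.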

Read-out in experiment [3]: Transforming growth factor beta 1 (TGFb1), TGFB1 (gene 7040)
Description: BSK_KF3CT_TGFb1: BioMAP Diversity Plus: KF3CT Assay for Transforming growth factor beta 1 (TGFb1) Biomarker Activity (AID 2283072). As to conditions: primary human keratinocytes with fibroblasts; actives raise or lower the signal. The gist of the method: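 TGF-b1 ELISA on a 24 h dosed co-culture of human keratinocytes and foreskin fibroblasts; cytotoxicity tracked in parallel cultures by SRB staining.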

Read-out in experiment [4]: C-C motif chemokine 2 (Homo sapiens) (UniProt P13500)
Description: BSK_KF3CT_MCP1: BioMAP Diversity Plus: KF3CT Assay for Monocyte Chemoattractant Protein 1 (MCP1/CCL2) Biomarker Activity (AID 2283073). The following applies: primary human keratinocytes with fibroblasts; actives raise or lower the signal. Summed up:
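Keratinocytes and foreskin fibroblasts were co-cultured, dosed with chemical, and sampled 24 h later. MCP-1 was quantified by ELISA, and the endpoint was analyzed with bidirectional fitting using DMSO as negative control.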

Read-out in experiment [5]: Matrix Metallopeptidase 9 (MMP9), MMP9 (gene 4318)
Description: BSK_KF3CT_MMP9: BioMAP Diversity Plus: KF3CT Assay for Matrix Metallopeptidase 9 (MMP9) Biomarker Activity (AID 2283074).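 As to AC50: MMP9 protein level quantified by ELISA in the co-culture.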 The following applies: primary human keratinocytes with fibroblasts; actives raise or lower the signal. The gist of the method:
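Values come from bidirectional fitting relative to DMSO of MMP-9 levels, which were measured by ELISA. Measurements were taken 24 h after chemical dosing of a keratinocyte and foreskin fibroblast co-culture.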

Read-out in experiment [6]: urokinase plasminogen activator (uPA), PLAU (gene 5328)
Description: BSK_KF3CT_uPA: BioMAP Diversity Plus: KF3CT Assay for urokinase plasminogen activator (uPA) Biomarker Activity (AID 2283075). The following applies: primary human keratinocytes with fibroblasts; actives raise or lower the signal. Summed up:
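Values derive from bidirectional fitting against DMSO controls. Keratinocyte/foreskin fibroblast co-cultures received chemical; 24 h later uPA was detected by ELISA, with SRB total-protein staining in parallel wells for overt cytotoxicity.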

Read-out in experiment [7]: CD40, CD40 (gene 958)
Briefly: BSK_LPS_CD40: BioMAP Diversity Plus: LPS Assay for CD40 Biomarker Activity (AID 2283076). The following applies: primary human HUVEC with PBMC; actives raise or lower the signal. The gist of the method:
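CD40 signal, measured by ELISA, is fitted in both directions relative to DMSO vehicle. The system is an LPS-driven human vascular primary co-culture of endothelial cells and PBMC, sampled 24 h after compound addition.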

Read-out in experiment [8]: E-selectin (Homo sapiens) (UniProt P16581)
Description: BSK_LPS_Eselectin: BioMAP Diversity Plus: LPS Assay for Eselectin Biomarker Activity (AID 2283077). The following applies: primary human HUVEC with PBMC; actives raise or lower the signal. Summed up: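 Signal of E-selectin, detected by ELISA, served as the endpoint; cells were umbilical vein endothelium with PBMC, read 24 h after treatment. DMSO defined baseline, and both increases and decreases were fitted.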

Read-out in experiment [9]: Interleukin-8 (IL8), CXCL8 (gene 3576)
Briefly: BSK_LPS_IL8: BioMAP Diversity Plus: LPS Assay for Interleukin-8 (IL8) Biomarker Activity (AID 2283078). As to conditions: primary human HUVEC with PBMC; actives raise or lower the signal. The gist of the method: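 Endothelial cells and PBMC from human donors are co-cultured, treated with chemicals and LPS, then assayed for IL-8 by ELISA after 24 h. Parallel SRB staining (0.1% SRB after 10% TCA fixation, 560 nm) flags cytotoxicity.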

A short description of experiment [10]: BSK_LPS_SRB: Viability Assessment in the BioMAP Diversity Plus: LPS Assay (AID 2283079).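 Also: total protein by sulforhodamine B absorbance as a cytotoxicity measure; measured one day after compound addition; fitted in both directions against DMSO so loss or gain of signal counts.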 The following applies: primary human HUVEC with PBMC. The gist of the method: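 Overt cytotoxicity was gauged by sulforhodamine B total-protein staining in a primary human vascular endothelial and mononuclear cell co-culture 24 h post-dosing. Activity was fitted in both directions relative to DMSO.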

Read-out in experiment [11]: Interleukin-1 alpha (IL1a), IL1A (gene 3552)
Briefly: BSK_LPS_IL1a: BioMAP Diversity Plus: LPS Assay for Interleukin-1 alpha (IL1a) Biomarker Activity (AID 2283080). As to conditions: primary human HUVEC with PBMC; actives raise or lower the signal. Summed up: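 Measured: IL-1 alpha via ELISA at 24 h in LPS-activated human umbilical vein endothelium–PBMC co-culture. Baseline: DMSO, bidirectional fitting.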

Read-out in experiment [12]: Monocyte Chemoattractant Protein-1 (MCP1), CCL2 (gene 6347)
Description: BSK_LPS_MCP1: BioMAP Diversity Plus: LPS Assay for Monocyte Chemoattractant Protein-1 (MCP1) Biomarker Activity (AID 2283081). As to conditions: primary human HUVEC with PBMC; actives raise or lower the signal. Summed up: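 LPS-stimulated HUVEC/PBMC co-culture; chemical, 24 h; MCP-1 by ELISA; bidirectional fit vs DMSO; cytotoxicity via SRB (0.1% stain, 10% TCA fix, 560 nm) in parallel wells.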

The nature of experiment [13]: BSK_LPS_PGE2: BioMAP Diversity Plus: LPS Assay for Prostaglandin E2 (PGE2) Biomarker Activity (AID 2283082).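 As to AC50: secreted prostaglandin E2 measured by ELISA in LPS-stimulated co-culture.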 The following applies: primary human HUVEC with PBMC; actives raise or lower the signal. The gist of the method: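 Primary human endothelial cells and blood mononuclear cells, co-cultured with LPS, receive test chemical; PGE2 ELISA follows at 24 h, with SRB-stained parallel cultures flagging cytotoxicity.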

Read-out in experiment [14]: Macrophage colony-stimulating factor (MCSF), CSF1 (gene 1435)
Description: BSK_LPS_MCSF: BioMAP Diversity Plus: LPS Assay for Macrophage colony-stimulating factor (MCSF) Biomarker Activity (AID 2283083). As to conditions: primary human HUVEC with PBMC; actives raise or lower the signal. The gist of the method: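 Compound is added to a human vascular primary co-culture of umbilical vein endothelium and blood mononuclear cells. After 24 h, M-CSF is quantified by ELISA. Signal changes are fitted in both directions against DMSO.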

Read-out in experiment [15]: Tissue Factor, F3 (gene 2152)
Description: BSK_LPS_TissueFactor: BioMAP Diversity Plus: LPS Assay for Tissue Factor Biomarker Activity (AID 2283084). As to conditions: primary human HUVEC with PBMC; actives raise or lower the signal. Summed up:
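In this co-culture system of umbilical vein endothelium with PBMC, stimulated with LPS, cell-surface CD142 is detected by ELISA at 24 h. Endpoint values derive from bidirectional fitting, DMSO serving as baseline.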

Read-out in experiment [16]: Vascular cell adhesion molecule 1 (VCAM1), VCAM1 (gene 7412)
Briefly: BSK_LPS_VCAM1: BioMAP Diversity Plus: LPS Assay for Vascular cell adhesion molecule 1 (VCAM1) Biomarker Activity (AID 2283086). The following applies: primary human HUVEC with PBMC; actives raise or lower the signal. The gist of the method: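 Measured by ELISA: VCAM-1 in LPS-activated HUVEC/PBMC co-cultures 24 h after treatment. Values reflect bidirectional fitting with DMSO as baseline.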

Read-out in another experiment: CD38, CD38 (gene 952)
Briefly: BSK_SAg_CD38: BioMAP Diversity Plus: SAg Assay for CD38 Biomarker Activity (AID 2283087). As to conditions: primary human HUVEC with PBMC; actives raise or lower the signal. The gist of the method:
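Measures CD38 on a human endothelial/PBMC co-culture driven by SEB and TSST-1, 24 h after compound exposure, using ELISA with fluorescence detection; DMSO defines baseline for bidirectional curve fitting.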

Read-out in experiment [17]: CD40, CD40 (gene 958)
Briefly: BSK_SAg_CD40: BioMAP Diversity Plus: SAg Assay for CD40 Biomarker Activity (AID 2283088). As to conditions: primary human HUVEC with PBMC; actives raise or lower the signal. Summed up: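 Fluorescence ELISA read-out of CD40 from umbilical vein endothelium plus peripheral blood mononuclear cells, sampled 24 h after dosing. Values come from bidirectional curve fitting with DMSO as baseline.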

Read-out in another experiment: CD69, CD69 (gene 969)
Description: BSK_SAg_CD69: BioMAP Diversity Plus: SAg Assay for CD69 Biomarker Activity (AID 2283089).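 As to AC50: cell surface CD69 protein quantified by ELISA with fluorescence detection.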 As to conditions: primary human HUVEC with PBMC; actives raise or lower the signal. The gist of the method:
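HUVEC co-cultured with PBMC were dosed with chemical, and CD69 was measured by ELISA with fluorescence read-out 24 h later. Bidirectional curve fitting used DMSO as negative control and activity baseline.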

Read-out in experiment [18]: Tumor necrosis factor (Homo sapiens) (UniProt P01375)
Description: BSK_LPS_TNFa: BioMAP Diversity Plus: LPS Assay for Tumour Necrosis Factor alpha (TNFa) Biomarker Activity (AID 2283085).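 Also: TNFa protein level quantified by ELISA in the co-culture.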 As to conditions: primary human HUVEC with PBMC; actives raise or lower the signal. Summed up: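 ELISA-based TNFa endpoint in a human endothelial–PBMC co-culture sampled 24 h post-exposure. Curves were fitted in both directions using DMSO as baseline of activity.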

Drawing on PubChem BioAssay (EPA / NIEHS), this text covers outcome and AC50 for three compounds.

What is called AC50 is the midpoint of the concentration-response curve, whichever way the signal moves.

The source made the active and inactive calls. The calls were made as follows: active = hit-call score of the fitted dose curve at least 0.9, where 1 is the maximum; inactive = score below 0.9.

Chain of E-selectin (Homo sapiens) (P16581 whole entry, looked up): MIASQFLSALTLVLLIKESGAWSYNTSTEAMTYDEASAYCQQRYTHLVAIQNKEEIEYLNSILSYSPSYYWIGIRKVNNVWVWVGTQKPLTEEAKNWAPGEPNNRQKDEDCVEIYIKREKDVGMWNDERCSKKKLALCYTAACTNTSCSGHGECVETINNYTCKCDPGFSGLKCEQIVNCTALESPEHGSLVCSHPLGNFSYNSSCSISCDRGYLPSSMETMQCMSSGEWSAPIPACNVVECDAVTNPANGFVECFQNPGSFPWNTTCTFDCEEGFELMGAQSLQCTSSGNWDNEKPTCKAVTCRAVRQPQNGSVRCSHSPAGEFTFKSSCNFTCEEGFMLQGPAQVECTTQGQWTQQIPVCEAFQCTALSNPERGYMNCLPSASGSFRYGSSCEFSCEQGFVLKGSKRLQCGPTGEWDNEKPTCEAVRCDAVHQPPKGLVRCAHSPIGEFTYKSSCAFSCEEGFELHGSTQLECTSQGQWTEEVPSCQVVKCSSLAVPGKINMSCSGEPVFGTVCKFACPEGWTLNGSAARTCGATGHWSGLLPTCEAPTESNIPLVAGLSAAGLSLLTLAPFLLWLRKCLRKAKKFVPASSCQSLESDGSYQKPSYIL
Chain of Tumor necrosis factor (Homo sapiens) (P01375 whole entry, looked up): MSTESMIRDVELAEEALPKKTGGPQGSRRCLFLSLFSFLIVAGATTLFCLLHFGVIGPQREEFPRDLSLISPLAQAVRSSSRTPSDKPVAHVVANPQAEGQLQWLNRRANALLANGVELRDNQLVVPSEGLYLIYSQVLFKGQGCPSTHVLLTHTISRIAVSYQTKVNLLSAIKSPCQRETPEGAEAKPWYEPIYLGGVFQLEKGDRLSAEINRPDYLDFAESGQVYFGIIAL

Turning to `CC(C)(C)OOC(C)(C)C`, the result in experiment [1], in [2], in experiment [3], in experiment [4], in [5] and in experiment [6] was inactive. Also, the outcome with CD40, CD40 (gene 958) [7] was “inactive”; in experiment [8], “inactive”; in experiment [9], “inactive”; in experiment [10], “inactive”; in experiment [11], “inactive”; in experiment [12], “inactive”. Moreover, the outcome in experiment [13] was “inactive”; in experiment [14], “inactive”; in [15] it was “inactive”; in [16], “inactive”; with CD38, CD38 (gene 952) it was “inactive”; with CD40, CD40 (gene 958) [17], “inactive”. Besides, in the experiment with CD69, CD69 (gene 969), the result was inactive.

For `N#Cc1c(-c2ccc(Cl)cc2)[nH]c(C(F)(F)F)c1Br`, the outcome in [1], in [2], in [6], in [8], in experiment [12] and in experiment [14] was inactive. The result in [15] was inactive. The AC50 is 186 nM (active) in experiment [3]; 62.1 nM (active) in experiment [4]; 3970 nM (active) in experiment [5]; 4050 nM (active) with CD40, CD40 (gene 958) [7]; 4180 nM (active) in [9]; 3970 nM (active) in experiment [10]. Besides, the AC50 in experiment [11] is 1360 nM (active); in experiment [13], 949 nM (active); in experiment [18], 16 nM (active); in experiment [16], 3970 nM (active); with CD38, CD38 (gene 952), 343 nM (active); in the experiment with CD40, CD40 (gene 958) [17], 340 nM (active). Further, the AC50 with CD69, CD69 (gene 969) is 472 nM (active).

Take `CCOP(=S)(NC(C)C)Oc1ccccc1C(=O)OC(C)C` (stereo not drawn): the result in experiment [1], in experiment [2], in experiment [3], in experiment [4], in experiment [5] and in experiment [6] was inactive. Moreover, the outcome with CD40, CD40 (gene 958) [7] is “inactive”; in [8], “inactive”; in experiment [9] it was “inactive”; in [10] it was “inactive”; in experiment [11], “inactive”; in experiment [12], “inactive”. The outcome in experiment [13] is “inactive”; in [14], “inactive”; in experiment [15], “inactive”; in experiment [16] it was “inactive”; with CD38, CD38 (gene 952), “inactive”; with CD40, CD40 (gene 958) [17], “inactive”. The result with CD69, CD69 (gene 969) was inactive.
